In all, about 68,000 sequences were measured (“fluorescence intensity (a.u.)”: median about 9,100, highest 2% from about 16,000 on). What follows is part of a selection rich in the highest values, with near analogues and random picks from the rest.
Target: OsWRKY34 (Oryza sativa, UniProt Q0JBA9 1-250)
Experiment: protein-binding microarray (RPBM); PBS, 2% BSA, 51.3 ng/ul salmon testes DNA, 50 uM zinc acetate, 200 nM TF, 25 C, 1 h; high values mean tight binding
Details: protein: recombinant; tags: N-terminal polyhistidine and DsRed monomer fusion (pET32a); label: CyDye5-dUTP incorporated in the synthesized complementary strand; 3' TTTTT single-stranded linker to array surface; dsDNA, one strand shown
Outline: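 Polyhistidine-tagged DsRed fusions of transcription factors, joined at the N-terminus, were expressed in E. coli BL21-CodonPlus and isolated on Ni–NTA. They were incubated at 200 nM for 1 h at 25 °C on a custom Agilent array, double-stranded and BSA-blocked, in PBS with 2% BSA, salmon testes DNA and 50 µM zinc acetate. The binding signal is per-feature fluorescence intensity (arbitrary units) read on an Axon 4000B scanner after washing.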

Sequence of OsWRKY34 (Q0JBA9 entry or part of it): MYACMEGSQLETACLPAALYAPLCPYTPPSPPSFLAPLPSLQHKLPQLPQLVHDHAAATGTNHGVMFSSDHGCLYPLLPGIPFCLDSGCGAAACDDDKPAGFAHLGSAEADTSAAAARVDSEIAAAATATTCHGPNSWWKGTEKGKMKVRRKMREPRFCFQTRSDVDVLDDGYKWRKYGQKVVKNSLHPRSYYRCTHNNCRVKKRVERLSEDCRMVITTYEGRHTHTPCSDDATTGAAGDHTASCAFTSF

Sequence	binding signal
TGACAGTGTGATGTGCTTGTTCGCTCTGATTTGATTTTGGCGGAGTCACCTAGTGCAG	8050 fluorescence intensity (a.u.)
ATAAATGACGCCGTTGATTTTTTCTCACATGTTTGACCATCGGAGTCACCTAGTGCAG	10500 fluorescence intensity (a.u.)
AGGCTTCCAATCTTGTGCTAATCTGCTGGTGAAGTATATGCGGAGTCACCTAGTGCAG	8480 fluorescence intensity (a.u.)
TGCTCTCTCTCGTGTGGTCTGGTCCGCGCGCTCGTGTATACGGAGTCACCTAGTGCAG	9150 fluorescence intensity (a.u.)
TCCCACTCAGCTGTCCGTCCGCCAATCACTGTACTTCTATCGGAGTCACCTAGTGCAG	22000 fluorescence intensity (a.u.)
GGGCGGAGCGGGGCGGAGGGAGAGGAGGGAGAGGAGGGAGCGGAGTCACCTAGTGCAG	8480 fluorescence intensity (a.u.)
ACCATTGATTTTTCAGTACGTGTTTGACCATTCGTCTTATCGGAGTCACCTAGTGCAG	13300 fluorescence intensity (a.u.)
ATCTGTACAGTTTGTGACTAATTTGCAAGACGAATCTTTTCGGAGTCACCTAGTGCAG	11500 fluorescence intensity (a.u.)
TCTGTATGGTCTACTTGTTTGATTGATTGATAATTTTACACGGAGTCACCTAGTGCAG	9240 fluorescence intensity (a.u.)
AACTCAGTCTCAGCTCACATGATGCATCATCAGCCATGGCCGGAGTCACCTAGTGCAG	8200 fluorescence intensity (a.u.)
GCTCTGAATTTTATTTTTTCCGCTTCTTGATTTCTTCGTTCGGAGTCACCTAGTGCAG	9450 fluorescence intensity (a.u.)
GGCGGCGGCGGGGTGGCCTTGGCCGGGTGCCTTGGTGGATCGGAGTCACCTAGTGCAG	10300 fluorescence intensity (a.u.)
AAAAAAGTCAACCCATGTACACCGTCCGATCTCCATCCGACGGAGTCACCTAGTGCAG	8110 fluorescence intensity (a.u.)
TGTTAACTTTTTAGTACGTGTTTGACTATTCGTTTTATTCCGGAGTCACCTAGTGCAG	12800 fluorescence intensity (a.u.)
GTGGGTGGGTTTGGAGTTTGGACTGTTTAGGGCCTTTTGACGGAGTCACCTAGTGCAG	23300 fluorescence intensity (a.u.)
AAGATAGATGCCACTAATTTTTACACTGTATTTTGTAACTCGGAGTCACCTAGTGCAG	8290 fluorescence intensity (a.u.)
TTTGGTGGTGTGCAAGTGGAGTGGTTTATAAAATTATGTCCGGAGTCACCTAGTGCAG	8980 fluorescence intensity (a.u.)
TTTGGATTGGGTTTGGTGGTTGGGTGGGAGGGAGGGAGCTCGGAGTCACCTAGTGCAG	28600 fluorescence intensity (a.u.)
CGGGAGAGGGAGGTGATGATGGGGCGGCGGAGGATTGGAGCGGAGTCACCTAGTGCAG	8130 fluorescence intensity (a.u.)
TACCTCCGTTTTCTAATAGATGACGCCGTTGACTTTTTCTCGGAGTCACCTAGTGCAG	20700 fluorescence intensity (a.u.)
ATGATCATAGCCATTTTTCCTCGCTTTAAATATTTGCTACCGGAGTCACCTAGTGCAG	8490 fluorescence intensity (a.u.)
TTGACCACCAAGCTCCTGCTTCTTGCAATCTTGATCGATACGGAGTCACCTAGTGCAG	9170 fluorescence intensity (a.u.)
ACCGACCTACTTAATTGCCTCCTGCCAAAATGACCCTTTACGGAGTCACCTAGTGCAG	9140 fluorescence intensity (a.u.)
